Shown are actives, neighbours in structure and some others; about 8% of the full set was active somewhere.
SARS PLP yeast = inhibitors of SARS-CoV papain-like protease in yeast; S. cerevisiae expressing SARS-CoV PLpro, growth rescue; Potency, µM (highest dose often 32.9 µM), actives largely listed as activators; 330,000 tested, 0.19% active; AID 485353; calls by dose curve; also: nearly all actives have a fitted effect of over 55% in size
LASV entry inh = inhibitors of Lassa virus binding or cell entry; Lassa virus pseudotype entry inhibition, cell reporter; Potency, µM (series often up to 37.9 µM), actives largely listed as inhibitors; 300,000 tested, 1.2% active; calls by dose curve; tested in HEK293 cells; also: nearly all actives have a fitted effect of over 50% in size
HCV inh = HCV inhibition | Huh7.5.1 HCVcc-Cre infection, luciferase reporter, 44 h | Potency, µM (highest dose often 41.8 µM), most hits filed as inhibitors | 340,000 tested, 3.4% active; active = well fitted inhibition curve with a large enough effect; inconclusive = small, poorly fitted or top-dose-only effect, or another doubt; inactive = no such curve, though single readings can be large or run the other way
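After 44 h co-culture of compound, cells and HCVcc-Cre (~0.5 moi), substrate is added for 15 min at room temperature and luciferase measured over 15 sec. Cells were seeded at 1,000/well and pre-cultured 4 h.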
FMDV antiviral = foot and mouth disease virus antiviral activity; 410,000 tested, 1.2% active; FMDV antiviral cell-based qHTS; AID 1159524; Potency, µM (titrated, usually from 57.9 µM), usual class: inhibitors; calls by dose curve; tested in HEK293T cells; also: read-out not given here; nearly all actives have a fitted effect of over 45% in size
HCMV antiviral = blocks human cytomegalovirus replication. HFF cells, HCMV-luciferase reporter, 72 h; hits give low values. activity change, negative = inhibition, % at 57.5 µM. 410,000 tested, 4.5% active. AID 1259415; in the data active = activity change below about -60%; inconclusive = no clear call, values can overlap the other calls; inactive = above about -39%
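Inhibition of viral replication was scored as loss of reporter luminescence in HFFs infected with HCMV-luciferase (MOI 1 PFU/cell) for 72 h; compounds tested at 2 doses, normalized to buffer and Salinomycin controls.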
Marburg entry inh = blocks Marburg virus binding to or entry into cells | AID 540276 | Marburg virus pseudotyped entry inhibition, cell reporter | 300,000 tested, 1.8% active | Potency, µM (top dose mostly 37.8 µM), usual class: inhibitors; calls by dose curve; tested in HEK293 cells
Large screens that a line does not name were inactive.

Cn1c(N)c(C(=O)CSc2ccc3c(c2)OCCO3)c(=O)n(C)c1=O	none
Cc1ccc(C)c(NC(=O)C(c2ccccc2)N2Cc3ccccc3C2=O)c1 (stereo unspecified)	none (no result: SARS PLP yeast, HCV inh, Marburg entry inh)
c1cncc(-c2csc(NCc3ccco3)n2)c1	Marburg entry inh inconclusive
CC[N+](CC)(CCCCS(=O)(=O)[O-])CCNP1(=O)C=C(c2ccccc2)OC(c2ccccc2)=C1	HCMV antiviral -70 (no result: LASV entry inh, Marburg entry inh)
Cc1ccnc(NC(=S)NC(=O)c2ccco2)c1	LASV entry inh inconclusive, Marburg entry inh inconclusive
Cc1ccc(S(=O)(=O)c2cn(C)c3cc(N4CCCC4)c(F)cc3c2=O)c(C)c1	none (no result: SARS PLP yeast, HCV inh, Marburg entry inh)
CCc1ccc(C(=O)COC(=O)c2n[nH]c3ccccc23)cc1	LASV entry inh inconclusive, HCMV antiviral -65
CCOC(=O)c1nn(-c2ccc(Cl)cc2)c(C)cc1=O	HCMV antiviral -73 (no result: LASV entry inh, Marburg entry inh)
Nc1nc(N)c2cc(CNc3ccc(Cl)c(Cl)c3)ccc2n1	FMDV antiviral 35µM, HCMV antiviral -69 (no result: SARS PLP yeast, LASV entry inh, HCV inh, Marburg entry inh)
CCC1CN(CC(=O)NC(c2ccccn2)C(F)(F)F)Cc2cc(OC)ccc2O1 (stereo unspecified)	none (no result: SARS PLP yeast, LASV entry inh, HCV inh, HCMV antiviral, Marburg entry inh)
Cc1cc2c(c(-c3ccc(Cl)cc3)c1)OC(CNC(=O)Cc1c(C)noc1C)C2 (stereo unspecified)	none (no result: SARS PLP yeast, LASV entry inh, HCV inh, HCMV antiviral, Marburg entry inh)
CN(CCO)C(=O)c1cn(C2CCN(Cc3ccc(C(F)(F)F)cc3)CC2)nn1	none (no result: SARS PLP yeast, LASV entry inh, HCV inh, HCMV antiviral, Marburg entry inh)
CC(=O)c1cccc(NC(=O)c2sc(-n3nc(C)c(Cc4ccccc4)c3C)nc2C)c1	FMDV antiviral inconclusive, HCMV antiviral -61 (no result: SARS PLP yeast, HCV inh)
Fc1ccc2[nH]c3c(N4CCN(c5ccccc5)CC4)ncnc3c2c1	LASV entry inh inconclusive, HCV inh 7.9µM, FMDV antiviral inconclusive, HCMV antiviral -97, Marburg entry inh inconclusive
Nc1nnc(P(c2ccccc2)c2ccccc2)s1	HCMV antiviral -64 (no result: LASV entry inh, Marburg entry inh)
COc1ccc(-c2c(-c3ccc(OC)nc3)c3ccccc3n2C)cc1	HCV inh 22µM (no result: LASV entry inh, Marburg entry inh)
N#Cc1cccc(NC(=O)c2cc(C3CCCCN3C(=O)C3CC3)on2)c1 (stereo unspecified)	FMDV antiviral inconclusive, HCMV antiviral -63 (no result: SARS PLP yeast, LASV entry inh, HCV inh, Marburg entry inh)
O=C(CCS(=O)(=O)c1cc(Br)cc2c1N(C(=O)C1CC1)CC2)N1CCN(c2cccc(Cl)c2)CC1	Marburg entry inh inconclusive (no result: SARS PLP yeast, HCV inh)
CCOc1ccc(Br)cc1S(=O)(=O)Nc1cccc(S(=O)(=O)N(C)c2ccccc2)c1	Marburg entry inh 7.9µM
C=CCNC(=S)N/N=C/c1cn(-c2ccccc2)nc1-c1ccc(OC)cc1	HCMV antiviral inconclusive
COc1ccc(C2=Nc3ccccc3N(C(=O)c3ccc(C)cc3)C2C(=O)NCc2ccccc2)cc1 (stereo unspecified)	none (no result: SARS PLP yeast, LASV entry inh, HCV inh, Marburg entry inh)
Oc1ccccc1-c1nnc(SCCN2CCOCC2)n1Cc1ccccc1	SARS PLP yeast inconclusive, HCV inh inconclusive, HCMV antiviral -64
NC1=NC(=Nc2ccc(Cl)cc2)c2ccccc21	none
CCOC(=O)C(C)Sc1nc(-c2cccs2)ccc1C#N (stereo unspecified)	HCV inh 14µM
CC(C)C[C@H]1CN=C(Nc2ccccc2)N1CCCC1CCCC1	HCV inh inconclusive, FMDV antiviral inconclusive, HCMV antiviral -70 (no result: LASV entry inh, Marburg entry inh)
O=C(COc1ccccc1)Nc1nnc(-c2ccc(Cl)s2)o1	none (no result: LASV entry inh, Marburg entry inh)
Cc1c(C(=O)N2CC[C@@H]3CCCC[C@H]3C2)sc2ncnc(NCCc3ccccn3)c12	none (no result: SARS PLP yeast, LASV entry inh, HCV inh, HCMV antiviral, Marburg entry inh)
CC(=O)Nc1sc(C)c(C)c1C(=O)OCC(=O)N(CC(C)C)c1c(N)n(Cc2ccccc2)c(=O)[nH]c1=O	HCV inh 5µM
C[C@]12CCC(=O)C[C@@H]1CC[C@@H]1[C@@H]2CC[C@]2(C)[C@@H](O)CC[C@@H]12	FMDV antiviral inconclusive, HCMV antiviral -61 (no result: LASV entry inh, Marburg entry inh)
CC1CCCCN1CCCNC(=O)Cn1ncc2c3ccccc3n(Cc3ccccc3F)c2c1=O (stereo unspecified)	HCMV antiviral -74 (no result: SARS PLP yeast, HCV inh)
C=CCn1c(SCC(=O)Nc2ccc(OC)cc2)nc2c([nH]c3ccccc32)c1=O	none
Cc1ccc(S(=O)(=O)c2cn(C)c3cc(N4CCN(C)CC4)c(F)cc3c2=O)c(C)c1	HCV inh 13µM (no result: LASV entry inh, Marburg entry inh)
Cc1ccc(/C=C/C(=O)NC(C)c2ccccc2)cc1 (stereo unspecified)	LASV entry inh 11µM
CN(C1CCCCC1)S(=O)(=O)c1ccc2c(c1)c(=O)c(C(=O)NCc1ccc(Cl)cc1)cn2C	none (no result: SARS PLP yeast, HCV inh)
O=C(CCCCCn1c(=S)[nH]c2ccc(N3CCOCC3)cc2c1=O)NCc1ccc(Cl)cc1	LASV entry inh inconclusive, FMDV antiviral inconclusive, HCMV antiviral -75, Marburg entry inh inconclusive
CC(NC(=O)/C=C/c1ccc(Br)cc1)c1ccccc1 (stereo unspecified)	LASV entry inh 15µM, Marburg entry inh inconclusive
Cc1ccc(SCC(=O)OCC(=O)N(CC(C)C)c2c(N)n(Cc3ccccc3)c(=O)[nH]c2=O)c(C)c1	LASV entry inh inconclusive, HCV inh 10µM, Marburg entry inh inconclusive
Cc1ccc(C)c(Cn2cc(CCC(=O)NC3CCCCC3)c3ccccc32)c1	none (no result: SARS PLP yeast, HCV inh, Marburg entry inh)
CN(C)S(=O)(=O)c1cccc(NC(=O)C(c2ccccc2)c2ccccc2)c1	Marburg entry inh inconclusive (no result: LASV entry inh)
N#Cc1cccc(NC(=O)c2cc(C3CCCCN3C(=O)c3ccccc3)on2)c1 (stereo unspecified)	HCMV antiviral inconclusive (no result: SARS PLP yeast, LASV entry inh, HCV inh, Marburg entry inh)
OC1(c2cccc(C(F)(F)F)c2)CCN(c2ncnc3c2[nH]c2ccc(F)cc23)CC1	LASV entry inh 14µM, HCV inh 0.71µM, FMDV antiviral inconclusive, HCMV antiviral -87, Marburg entry inh 4µM (no result: SARS PLP yeast)
Cc1ccccc1Cn1c2ccccc2c2cnn(CC(=O)NCc3cccc(Cl)c3)c(=O)c21	HCMV antiviral -78 (no result: SARS PLP yeast, HCV inh)
O=C(CNC(=O)c1cccc(-n2cccc2)c1)Nc1ccccc1Br	none (no result: SARS PLP yeast, LASV entry inh, HCV inh, Marburg entry inh)
O=C(/C=C/c1ccc(Br)cc1)NC(=O)c1ccccc1O	HCMV antiviral -102
CC(CCc1ccccc1)NC(=O)C(Cc1ccccc1)NS(=O)(=O)c1cccs1 (stereo unspecified)	HCMV antiviral inconclusive, Marburg entry inh inconclusive (no result: FMDV antiviral)
CC1(C(=O)NCc2cccs2)CCN1CCc1ccccc1 (stereo unspecified)	none (no result: SARS PLP yeast, LASV entry inh, HCV inh, Marburg entry inh)
C=COC(=O)CSc1nc(-c2cccs2)ccc1C#N	Marburg entry inh inconclusive
Cc1c(N/C=C/C(=O)C(F)(F)F)c(=O)n(-c2ccccc2)n1C	none
CCCn1c2ccccc2c2cnn(CC(=O)NC3CCC(C)CC3)c(=O)c21 (stereo unspecified)	none
CCCn1c2ccccc2c2cnn(CC(=O)NCCCN3CCN(c4ccccc4)CC3)c(=O)c21	HCV inh 11µM (no result: LASV entry inh, Marburg entry inh)
Nc1ccc(S(=O)(=O)N2CCOCCOCCOCCOCCOCC2)cc1	Marburg entry inh inconclusive
Cn1cccc1/C=N\NC(=O)Cc1ccc(Br)c2ccccc12	HCV inh 10µM, FMDV antiviral inconclusive, HCMV antiviral -80 (no result: LASV entry inh, Marburg entry inh)

Source: PubChem BioAssay
